Reference: PubChem BioAssay AID488984 (The Scripps Research Institute Molecular Screening Center, 2010)
Unmarked numbers belong to inactive results. Activity calls are given as the source filed them. No stated cut-off is given here; in the data, active means inhibition above about 55%; inactive means the rest.

What follows are molecules tested on SARS coronavirus 3C-like protease (3CLpro, nsp5) (assay: blockers of SARS 3CLpro activity – biochemical, fluorescence, set 2, late-stage follow-up (AID 488984)). Conditions: recombinant 3CLpro, fluorogenic peptide cleavage; at 100 µM; active compounds read high.

| Structure (SMILES) | inhibition |
| --- | --- |
| CC(C)(C)NC(=O)C(c1ccsc1)N(C(=O)c1ccco1)c1ccc(OC(F)F)cc1 (configuration not stated) | 25.9% |
| CC(C)(C)NC(=O)C(c1ccsc1)N(C(=O)c1n[nH]c2ccccc12)c1ccc(C(C)(C)C)cc1 (configuration not stated) | 17.9% |
| CC(=O)Nc1ccc(N(C(=O)Cn2ccnc2C)C(C(=O)NC(C)(C)C)c2ccsc2)cc1 (configuration not stated) | 2.36% |
| CC(C)(C)NC(=O)C(c1ccsc1)N(C(=O)c1ccc(C(F)(F)F)nc1)C1CC1 (configuration not stated) | 11.3% |
| CC(C)(C)NC(=O)C(c1cccnc1)N(C(=O)Cc1c[nH]c2ccccc12)C1CC1 (configuration not stated) | 8.97% |
| CC(C)(C)NC(=O)C(c1ccsc1)N(C(=O)c1ccco1)C1CC1 (configuration not stated) | 7.74% |
| CC(C)c1ccc(N(C(=O)c2n[nH]c3ccccc23)C(C(=O)NC(C)(C)C)c2ccsc2)cc1 (configuration not stated) | 7.3% |
| CC(C)(C)NC(=O)C(c1ccsc1)N(C(=O)c1ccc(C(F)(F)F)nc1)c1ccc(OCF)cc1 (configuration not stated) | 21.3% |
| CC(C)(C)NC(=O)C(c1cccnc1)N(C(=O)Cc1cccnc1)c1ccc(OCF)cc1 (configuration not stated) | 18.7% |
| Cc1nc2ccccc2n1CC(=O)N(c1ccc(N)cc1)C(C(=O)NC(C)(C)C)c1ccsc1 (configuration not stated) | 1.01% |
| CC(C)(C)NC(=O)C(c1cccnc1)N(C(=O)c1ccc(C(F)(F)F)nc1)C1CC1 (configuration not stated) | 5.34% |
| CC(C)(C)NC(=O)C(c1cccnc1)N(C(=O)c1n[nH]c2ccccc12)c1ccc(C(C)(C)C)cc1 (configuration not stated) | 20.6% |
| CC(C)(C)NC(=O)C(c1cccnc1)N(C(=O)c1ccc(C#N)cc1)c1ccc(OCF)cc1 (configuration not stated) | -7.47% |
| CC(C)(C)NC(=O)C(c1cccnc1)N(C(=O)c1n[nH]c2ccccc12)c1ccc(OC(F)F)cc1 (configuration not stated) | 24.6% |
| CCC(=O)Nc1ccc(N(C(=O)Cn2ccnc2C)C(C(=O)NC(C)(C)C)c2ccsc2)cc1 (configuration not stated) | 5.34% |
| Cc1nccn1CC(=O)N(c1ccc(NS(C)(=O)=O)cc1)C(C(=O)NC(C)(C)C)c1ccsc1 (configuration not stated) | 0.44% |
| CC(C)c1ccc(N(C(=O)c2ccc(C#N)cc2)C(C(=O)NC(C)(C)C)c2ccsc2)cc1 (configuration not stated) | -5.45% |
| CC(C)(C)NC(=O)C(c1cccnc1)N(C(=O)c1ccc(C(F)(F)F)nc1)c1ccc(OCF)cc1 (configuration not stated) | 13.7% |
| CCC(=O)Nc1ccc(N(C(=O)Cn2nnc3ccccc32)C(C(=O)NC(C)(C)C)c2ccsc2)cc1 (configuration not stated) | 94.2% (active) |
| CC(C)c1ccc(N(C(=O)Cc2cccc3ccccc23)C(C(=O)NC(C)(C)C)c2ccsc2)cc1 (configuration not stated) | 8.43% |
| CC(C)(C)NC(=O)C(c1ccsc1)N(C(=O)Cn1cnc2ccccc21)c1ccc(NS(C)(=O)=O)cc1 (configuration not stated) | 38% |
| CC(C)c1ccc(N(C(=O)c2ccco2)C(C(=O)NC(C)(C)C)c2cccnc2)cc1 (configuration not stated) | 65.6% (active) |
